# Data published in article PMC7862700, “An all-to-all approach to the identification of sequence-specific readers for epigenetic DNA modifications on cytosine”.
# Legend:
# Assay in all cases: DAPPL (digital affinity profiling via proximity ligation, sequencing); 10 mM Tris-HCl pH 7.5, 50 mM NaCl, 1 mM DTT, 4% glycerol, room temperature, 30 min; GST-TFs on glutathione beads, 16-mer random dsDNA library, 0.1% formaldehyde crosslink after washing; high values mean tight binding
# FEV = target: T1, FEV (Homo sapiens, UniProt Q99581 1-238); conditions: protein: recombinant; tags: N-terminal GST; dsDNA, one strand shown
# T1 sequence: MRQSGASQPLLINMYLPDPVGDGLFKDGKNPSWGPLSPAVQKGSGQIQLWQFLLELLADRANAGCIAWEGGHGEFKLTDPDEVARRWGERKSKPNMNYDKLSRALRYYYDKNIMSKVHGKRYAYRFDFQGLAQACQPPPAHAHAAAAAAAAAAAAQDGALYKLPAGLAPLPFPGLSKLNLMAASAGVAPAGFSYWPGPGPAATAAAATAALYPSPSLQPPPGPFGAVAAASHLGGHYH
# Method in brief: (§1)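 The binding signal reported is, for every hexamer, its read frequency for a factor over its read frequency for the tag-only sample. Reads came from pools of yeast-expressed, GST-fused human transcription factors on glutathione beads, barcoded with DNA and mixed with that sample, which were incubated with 200 nmole of a random double-stranded 16-mer DNA library in Tris/NaCl/DTT/glycerol buffer at room temperature for 30 min. After washing, the pools were crosslinked with 0.1% formaldehyde, proximity-ligated with BsaI/T4 ligase for 1 h at 37 °C, PCR-amplified and sequenced on an Illumina NextSeq500.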
# ETV5 = ETV5 (Homo sapiens, UniProt P41161 1-510); conditions: protein: recombinant; tags: N-terminal GST; dsDNA, one strand shown
# Sequence of ETV5 (P41161 whole entry): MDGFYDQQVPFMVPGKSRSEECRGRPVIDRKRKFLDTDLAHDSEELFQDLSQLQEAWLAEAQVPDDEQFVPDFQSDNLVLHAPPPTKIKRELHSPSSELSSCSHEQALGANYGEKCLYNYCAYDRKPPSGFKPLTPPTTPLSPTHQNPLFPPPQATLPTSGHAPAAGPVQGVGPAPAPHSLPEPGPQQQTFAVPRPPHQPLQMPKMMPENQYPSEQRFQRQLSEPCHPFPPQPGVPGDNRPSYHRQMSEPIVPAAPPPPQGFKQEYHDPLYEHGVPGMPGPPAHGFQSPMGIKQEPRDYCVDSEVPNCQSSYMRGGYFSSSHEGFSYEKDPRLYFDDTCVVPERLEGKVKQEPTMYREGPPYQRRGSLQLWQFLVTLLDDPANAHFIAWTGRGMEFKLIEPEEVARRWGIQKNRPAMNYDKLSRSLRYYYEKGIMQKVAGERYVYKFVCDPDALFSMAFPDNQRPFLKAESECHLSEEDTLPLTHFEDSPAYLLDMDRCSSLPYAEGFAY
# Method in brief: as §1
# HSF1 = HSF1 (Homo sapiens, UniProt Q00613 1-529); conditions: protein: recombinant; tags: N-terminal GST; chain copies: 3; dsDNA, one strand shown
# Sequence of HSF1 (Q00613 whole entry): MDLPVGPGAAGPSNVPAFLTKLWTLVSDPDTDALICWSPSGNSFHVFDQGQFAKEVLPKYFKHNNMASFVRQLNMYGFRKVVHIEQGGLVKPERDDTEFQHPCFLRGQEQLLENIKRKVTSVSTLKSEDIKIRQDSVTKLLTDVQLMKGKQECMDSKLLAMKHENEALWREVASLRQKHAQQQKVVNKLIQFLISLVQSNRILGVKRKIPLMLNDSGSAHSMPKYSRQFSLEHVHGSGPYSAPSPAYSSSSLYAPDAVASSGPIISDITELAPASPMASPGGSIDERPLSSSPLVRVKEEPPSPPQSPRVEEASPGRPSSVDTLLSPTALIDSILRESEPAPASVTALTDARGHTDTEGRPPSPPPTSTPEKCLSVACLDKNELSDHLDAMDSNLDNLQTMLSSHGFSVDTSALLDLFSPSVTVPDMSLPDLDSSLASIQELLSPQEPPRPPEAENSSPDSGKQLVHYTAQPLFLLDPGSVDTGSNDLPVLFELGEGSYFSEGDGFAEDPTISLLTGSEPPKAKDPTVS
# Method in brief: as §1
# SPIC = target: T2, SPIC (Homo sapiens, UniProt Q8N5J4 1-248); conditions: protein: recombinant; tags: N-terminal GST; dsDNA, one strand shown
# T2 sequence: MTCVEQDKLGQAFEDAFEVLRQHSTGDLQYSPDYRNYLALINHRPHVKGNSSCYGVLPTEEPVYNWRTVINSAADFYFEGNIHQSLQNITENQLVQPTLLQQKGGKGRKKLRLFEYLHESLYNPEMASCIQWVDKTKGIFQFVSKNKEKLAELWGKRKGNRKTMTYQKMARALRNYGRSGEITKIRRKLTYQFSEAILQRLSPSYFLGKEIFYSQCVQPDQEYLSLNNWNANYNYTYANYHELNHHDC
# Method in brief: as §1
# ELF4 = ELF4 (Homo sapiens, UniProt Q99607 1-663); conditions: protein: recombinant; tags: N-terminal GST; dsDNA, one strand shown
# Sequence of ELF4 (Q99607 whole entry): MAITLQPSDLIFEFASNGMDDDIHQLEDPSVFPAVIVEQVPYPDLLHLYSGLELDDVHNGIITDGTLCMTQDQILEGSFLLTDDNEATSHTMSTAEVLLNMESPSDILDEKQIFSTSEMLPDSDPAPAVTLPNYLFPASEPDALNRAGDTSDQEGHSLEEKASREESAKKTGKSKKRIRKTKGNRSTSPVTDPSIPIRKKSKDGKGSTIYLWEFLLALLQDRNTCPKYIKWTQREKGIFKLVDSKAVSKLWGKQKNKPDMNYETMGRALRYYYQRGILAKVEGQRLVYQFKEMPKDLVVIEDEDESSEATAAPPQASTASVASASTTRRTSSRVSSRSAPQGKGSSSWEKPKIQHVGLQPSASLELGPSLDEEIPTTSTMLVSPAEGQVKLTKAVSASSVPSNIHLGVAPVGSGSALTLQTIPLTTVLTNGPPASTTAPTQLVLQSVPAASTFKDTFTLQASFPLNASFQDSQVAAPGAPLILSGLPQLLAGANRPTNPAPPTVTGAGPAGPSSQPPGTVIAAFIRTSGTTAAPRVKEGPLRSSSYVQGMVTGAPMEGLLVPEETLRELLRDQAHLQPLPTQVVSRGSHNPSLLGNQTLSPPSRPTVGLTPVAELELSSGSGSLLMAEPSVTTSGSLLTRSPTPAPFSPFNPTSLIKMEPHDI
# Method in brief: as §1
# ELK4 = target: T3, ELK4 (Homo sapiens, UniProt P28324-2 1-405); conditions: protein: recombinant; tags: N-terminal GST; dsDNA, one strand shown
# T3 sequence: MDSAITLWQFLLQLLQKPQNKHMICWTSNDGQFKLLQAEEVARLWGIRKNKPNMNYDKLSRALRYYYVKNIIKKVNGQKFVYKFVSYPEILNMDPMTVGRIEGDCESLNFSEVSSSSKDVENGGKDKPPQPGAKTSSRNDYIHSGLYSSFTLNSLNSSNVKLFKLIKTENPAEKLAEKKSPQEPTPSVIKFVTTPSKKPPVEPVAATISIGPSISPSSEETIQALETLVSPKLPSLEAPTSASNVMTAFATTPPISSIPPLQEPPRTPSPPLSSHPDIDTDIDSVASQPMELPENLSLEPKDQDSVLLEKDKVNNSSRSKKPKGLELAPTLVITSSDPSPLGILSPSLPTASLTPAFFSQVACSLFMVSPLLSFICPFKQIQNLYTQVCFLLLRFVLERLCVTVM
# Method in brief: as §1
# ETV2 = target: T4, ETV2 (Homo sapiens, UniProt O00321 1-342); conditions: protein: recombinant; tags: N-terminal GST; dsDNA, one strand shown
# T4 sequence: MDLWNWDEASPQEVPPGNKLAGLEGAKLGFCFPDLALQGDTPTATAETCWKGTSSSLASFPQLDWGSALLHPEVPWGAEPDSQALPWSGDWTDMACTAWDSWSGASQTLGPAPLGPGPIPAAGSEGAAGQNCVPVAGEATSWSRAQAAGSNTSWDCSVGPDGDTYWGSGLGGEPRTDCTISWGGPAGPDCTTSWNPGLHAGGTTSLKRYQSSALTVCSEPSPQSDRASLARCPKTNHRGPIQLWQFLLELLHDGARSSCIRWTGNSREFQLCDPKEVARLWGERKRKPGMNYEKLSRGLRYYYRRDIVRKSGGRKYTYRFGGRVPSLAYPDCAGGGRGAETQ
# Method in brief: as §1
# ELF3 = target: T5, ELF3 (Homo sapiens, UniProt P78545 1-371); conditions: protein: recombinant; tags: N-terminal GST; dsDNA, one strand shown
# T5 sequence: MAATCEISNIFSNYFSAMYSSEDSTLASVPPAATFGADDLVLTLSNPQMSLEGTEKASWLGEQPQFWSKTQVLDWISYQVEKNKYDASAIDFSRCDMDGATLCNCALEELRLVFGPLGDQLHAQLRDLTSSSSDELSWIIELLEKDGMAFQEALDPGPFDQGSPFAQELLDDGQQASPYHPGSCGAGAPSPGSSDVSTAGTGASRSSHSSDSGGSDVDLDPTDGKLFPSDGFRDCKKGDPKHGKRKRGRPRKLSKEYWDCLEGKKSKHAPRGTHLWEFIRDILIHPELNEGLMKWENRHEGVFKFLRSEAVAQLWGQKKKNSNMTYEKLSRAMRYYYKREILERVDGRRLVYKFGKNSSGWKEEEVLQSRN
# Method in brief: as §1
# CRX = CRX (Homo sapiens, UniProt O43186 1-299); conditions: protein: recombinant; tags: N-terminal GST; dsDNA, one strand shown
# Sequence of CRX (O43186 whole entry): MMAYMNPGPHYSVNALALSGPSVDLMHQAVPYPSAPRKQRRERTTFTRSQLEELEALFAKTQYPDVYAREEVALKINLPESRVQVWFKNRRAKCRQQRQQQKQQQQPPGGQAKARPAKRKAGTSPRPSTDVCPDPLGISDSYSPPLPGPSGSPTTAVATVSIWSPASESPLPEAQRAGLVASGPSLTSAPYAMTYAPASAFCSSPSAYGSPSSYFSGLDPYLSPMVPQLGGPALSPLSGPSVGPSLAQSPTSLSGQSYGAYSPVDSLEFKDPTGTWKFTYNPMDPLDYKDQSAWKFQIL
# Method in brief: as §1
sequence,measurement,setting,value
AACTCT,binding signal,FEV,"1.31 fold enrichment (6-mer frequency, TF over GST control)"
same,binding signal,ETV5,"1.36 fold enrichment (6-mer frequency, TF over GST control)"
same,binding signal,HSF1,"1.4 fold enrichment (6-mer frequency, TF over GST control)"
same,binding signal,SPIC,"1.6 fold enrichment (6-mer frequency, TF over GST control)"
same,binding signal,ELF4,"1.36 fold enrichment (6-mer frequency, TF over GST control)"
same,binding signal,ELK4,"1.24 fold enrichment (6-mer frequency, TF over GST control)"
same,binding signal,ETV2,"1.24 fold enrichment (6-mer frequency, TF over GST control)"
same,binding signal,ELF3,"1.44 fold enrichment (6-mer frequency, TF over GST control)"
same,binding signal,CRX,"1.37 fold enrichment (6-mer frequency, TF over GST control)"
